# Compound activity deposited in PubChem by The Scripps Research Institute Molecular Screening Center.
# An excerpt weighted towards active compounds, which were near 3.5% of everything screened.
# TEAD-YAP inh = TEAD-YAP interaction inhibition | 640,000 compounds, 1.4% hits | HEK-TIYL cells, TEAD-Gal4/YAP UAS-luciferase luminescence | inhibition, % at 9.12 µM; in the data active = inhibition above about 32%;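 also: 0% = median of test compound wells and 100% = reference inhibitor wells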
# MITF inh = human MITF inhibition, primary screen. inhibition, % at 2.6 µM. 650,000 compounds, 0.91% hits. AID 1259374. AlphaScreen MITF homodimerization, bead proximity signal; in the data active = inhibition above about 50%;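 also: 0% = vehicle wells with protein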
# FBW7 act = activators of human E3 ligase FBW7; 650,000 compounds, 0.13% hits; Q969H0; AID 1259310; AlphaScreen FBW7–phospho-cyclin E peptide binding, activator screen; normalized activity (activation), % at 26.1 µM; in the data active = normalized activity above about 1.9%;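 also: purified mutant Fbw7 with reduced substrate affinity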
# Target sequence (Q969H0 whole entry, looked up): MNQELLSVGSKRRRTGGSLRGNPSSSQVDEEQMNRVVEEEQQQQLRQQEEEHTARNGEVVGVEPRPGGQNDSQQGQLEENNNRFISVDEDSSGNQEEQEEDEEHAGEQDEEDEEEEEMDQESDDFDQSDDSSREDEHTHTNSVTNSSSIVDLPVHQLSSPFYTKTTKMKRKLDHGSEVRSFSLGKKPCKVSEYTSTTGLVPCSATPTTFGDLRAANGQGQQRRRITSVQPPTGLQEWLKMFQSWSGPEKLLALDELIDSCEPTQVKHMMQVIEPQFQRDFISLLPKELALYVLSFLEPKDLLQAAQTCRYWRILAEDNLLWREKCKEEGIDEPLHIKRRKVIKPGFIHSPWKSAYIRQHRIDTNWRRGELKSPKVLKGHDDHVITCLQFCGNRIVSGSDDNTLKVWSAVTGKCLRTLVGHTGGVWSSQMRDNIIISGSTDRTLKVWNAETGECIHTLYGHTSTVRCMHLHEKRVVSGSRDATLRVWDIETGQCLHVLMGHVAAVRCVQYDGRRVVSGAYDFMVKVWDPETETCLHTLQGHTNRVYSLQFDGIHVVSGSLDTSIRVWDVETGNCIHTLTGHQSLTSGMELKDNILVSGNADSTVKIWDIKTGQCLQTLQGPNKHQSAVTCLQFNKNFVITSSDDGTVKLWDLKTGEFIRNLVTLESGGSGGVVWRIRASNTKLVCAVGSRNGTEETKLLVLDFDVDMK
# GPR151 activ = activates the human receptor GPR151; PathHunter beta-arrestin GPR151 cells, luminescence; activation, % at 11.2 µM; 650,000 compounds, 1% hits; in the data active = activation above about 4.9%;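 also: 0% = median of compound wells and 100% = cells with positive control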
# GPR151 conf act = human GPR151 activation, confirmation screen. shares compounds with GPR151 activ. GPR151 PathHunter beta-arrestin cells, luminescence, 90 min; % of EA-reagent control over plate median. activation, % at 11.2 µM. 6,700 tested, under 10 active. AID 1508609;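 active = mean percent activation across replicates above the confirmation screen cutoff of 4.91%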
# GPR119 ag = counter-screen for GPR151 activators: effect on human GPR119; shares compounds with GPR151 activ; 6,700 compounds, 0.3% hits; GPR119 PathHunter beta-arrestin cells, luminescence, 90 min; 0 = compound-well median, 100 = enzyme-acceptor control; activation, % at 11.2 µM; AID 1508611;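 active = mean percent activation in the counterscreen above 29.09%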;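 also: counterscreen on off-target GPR119 to flag nonselective hits from the GPR151 activator screen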
# An asterisk follows results filed as active; . = no result shown; ! = a repeat was not active.
SMILES,TEAD-YAP inh,MITF inh,FBW7 act,GPR151 activ,GPR151 conf act,GPR119 ag
CCOc1ccc(N(CC(=O)NC(C)(C)C)S(=O)(=O)c2ccc(SC)cc2)cc1,13.5,3.0,0.0,21.6*,0.1,-3.9
CC(=O)Nc1ccc(NC(=O)COc2ccc(Cl)cc2Br)cc1,-21.6,7.2,0.0,5.1*,0.2,15.3
O=C(NNS(=O)(=O)c1ccc(Br)cc1)c1ccccc1,5.6,7.2,0.9,5.4*,-0.2,-8.0
CS(=O)(=O)c1ccc2nc(NC(=O)/C=C/c3ccc4c(c3)OCO4)sc2c1,18.9,8.2,0.1,-0.8,.,.
COc1cccc2cc(C(=O)/C=C/c3cccc(F)c3)c(=O)oc12,-2.0,-6.5,-0.1,5.4*,0.0,1.0
COc1ccc(-c2nc(NC3CCN(Cc4ccccc4)CC3)c3ncn(C(C)C)c3n2)cc1,-2.6,10.4,0.2,-2.8,.,.
CCOC(=O)CCCNc1ncnc2sc3c(c12)CCC(C)C3 (stereo unspecified),-34.5,-7.4,-0.3,0.2,.,.
CS(=O)(=O)Nc1nc(CC(=O)O)cs1,3.3,-5.0,0.1,5.2*,0.3,5.8
CS(=O)(=O)N(CC(=O)N1CCCC1)c1ccc2c(c1)OCCO2,9.2,6.3,0.0,9.5*,-0.8,-10.3
Cc1nn(C(=O)COc2ccc(F)cc2)c(C)c1Sc1ccccc1,-11.4,-0.9,0.1,-0.6,.,.
CCOc1c(Cl)cc(C(=O)O)cc1OC,-1.3,-23.4,-0.2,6.4*,0.7,13.2
COc1ccc(-c2ccc(/C=C3\C(=O)NC(=O)C(C#N)=C3C)o2)c([N+](=O)[O-])c1,-0.3,9.4,-0.3,0.4,.,.
COc1ccc(CNc2ncnc3c2cnn3-c2cccc(C)c2)cc1,-11.8,5.5,0.1,5.2*,0.4,-5.4
O=C(CSc1n[nH]c(-c2ccncc2)n1)c1ccc(F)cc1,2.6,-7.4,-0.1,2.2,.,.
CCOc1ccc(NS(=O)(=O)c2ccc3c(c2)n(C)c(=O)n3C)cc1,0.2,-7.0,-0.1,15.3*,-1.2,-11.2
CN1C(=O)NC(c2ccccc2Cl)C2=C1CC(C)(C)CC2=O (stereo unspecified),3.6,-3.1,-0.1,5.7*,0.8,-3.4
Cc1ccc(C(c2nnnn2CCc2ccccc2)N2CCOCC2)cc1 (stereo unspecified),5.2,-18.5,0.0,6.8*,0.6,-1.2
Cc1ccccc1C(=O)n1cnc2cc([N+](=O)[O-])ccc21,7.2,-259.3,-0.2,7.1*,0.7,-1.3
O=C(NCCc1nnc2n1CCN(Cc1c(F)cccc1F)CC2)c1cccnc1,-4.2,-2.8,0.1,-1.2,.,.
COCc1oc2ccc(NS(=O)(=O)c3ccc(Cl)cc3)cc2c1C(=O)OC,2.3,-20.9,-0.1,-1.1,.,.
COC(=O)c1cc([N+](=O)[O-])c(C(=O)OC)cc1Oc1ccc(Cl)cc1,-14.7,5.0,-0.4,6.4*,-0.4,-9.5
Cn1nnnc1SCC1=C(C(=O)O)N2C(=O)C(N)C2SC1 (stereo unspecified),3.3,37.2,0.0,-1.4,.,.
COc1ccc(N2CCN(C(=O)c3ccc(SCc4ccc(C)cc4)c([N+](=O)[O-])c3)CC2)cc1,-7.9,13.8,0.3,-0.6,.,.
CCOc1ccccc1N(C)C(=O)c1nn(-c2cc(OC)cc(OC)c2)c(=O)c2ccccc12,-0.6,9.2,0.2,6.6*,-0.3,-5.9
COc1ccc(C2=CC(c3ccc(C)cc3)n3ncnc3N2)cc1OC (stereo unspecified),-68.1,3.0,0.0,1.2,.,.
SMILES,TEAD-YAP inh,MITF inh,FBW7 act,GPR151 activ,GPR151 conf act,GPR119 ag
N#C/C(=C\c1cccc([N+](=O)[O-])c1)C(N)=O,-2.6,2.3,0.1,5.7*,0.4,2.6
CC(C)(C)OC1C(C#Cc2ccccc2)C1(C)C (stereo unspecified),-9.2,12.0,0.6,1.7,.,.
CCC1CCCCN1CCN1C(=O)C2C(C(=O)Nc3cccc(C)c3)C3C=CC2(O3)C1C(=O)NC1CCCC(C)C1C (stereo unspecified),6.4,1.4,-0.3,12.9*,-0.2,-5.4
COCCCN1C(=O)c2ccccc2CC1(C)C(=O)NC1CCCCCC1 (stereo unspecified),-3.6,-7.2,-0.1,5.6*,-0.1,-3.4
O=C(COc1ccc(Br)cc1)Nc1ncc(Cc2ccc(F)cc2)s1,6.1,5.1,0.4,6.2*,0.3,10.9
Cc1ccc2nc(Cl)c3cc(C(=O)N=C4NC(=O)CN4C)sc3c2c1,1.8,-0.3,0.0,6.1*,0.5,3.7
CN1CCN(C(=O)c2ccc(-c3nc(Nc4ccccc4)c4ncn(-c5ccsc5)c4n3)cc2)CC1,22.6,-8.3,0.0,-0.3,.,.
Cc1cc2c(N3CCN(c4ccccc4)CC3)ncnc2s1,6.3,0.9,0.2,0.5,.,.
CS(=O)(=O)Nc1ccccc1Oc1ccccc1,-1.2,1.6,-0.2,7.9*,0.4,-3.9
COc1ccc(C(=O)N[C@H]2C[C@H]3C(=O)N[C@H](CC(C)C)C(=O)N3C2)cc1,6.5,19.1,0.3,-0.6,.,.
O=C(Nc1ccc2nn(-c3ccccc3)nc2c1)c1ccc(-c2cccc([N+](=O)[O-])c2)o1,1.3,-0.5,-0.1,5.1*,0.1,12.3
Cc1c(C(=O)Nc2ccc3c(c2)OCO3)sc2ncn(CC(=O)N3CCOCC3)c(=O)c12,-6.5,14.5,0.4,-0.7,.,.
O=C(COc1ccccc1)Nc1ccc(Cl)cn1,-19.1,-1.4,0.0,7.8*,-0.2,-4.5
CC(=O)CCCC(C)CCCC(C)CCCC(C)C (stereo unspecified),-5.6,-1.3,0.2,2.0,.,.
Cc1ccc2nc(-c3cc4ccccc4oc3=O)cn2c1,-36.5,-2.1,0.1,-4.7,.,.
N#CC1(C#N)C(c2ccco2)C(C(=O)C2CC2)N2c3ccccc3C=CC21 (stereo unspecified),-32.2,-4.5,0.0,0.6,.,.
CC(=O)c1cccc(NC(=O)COc2ccccc2[N+](=O)[O-])c1,-30.2,-11.4,0.0,6.2*,0.8,7.3
Cn1ncc2c(Nc3ccc(Cl)cc3Cl)ncnc21,1.9,12.5,0.0,0.7,.,.
Cc1oc(-c2ccc(Cl)cc2)nc1CS(=O)CC(=O)NC(C)C (stereo unspecified),3.1,5.6,0.0,9.4*,-0.5,-9.2
N#Cc1ccc(NC(=O)c2cc([N+](=O)[O-])ccc2Sc2nnnn2-c2ccccc2)cc1,-7.9,-5.8,0.1,2.9,.,.
C/C(=C/C(=O)c1ccc(Cl)cc1)Nc1cccc(O)c1,-9.1,12.0,0.1,5.8*,-0.7,-9.6
COc1ccc(S(=O)(=O)Nc2cccc(N(C)S(C)(=O)=O)c2)cc1OC,0.9,-2.7,0.0,7.8*,0.0,0.9
COc1ccc(C)cc1S(=O)(=O)N1CCCC(C(N)=O)C1 (stereo unspecified),1.2,6.3,0.0,0.1,.,.
CN(C(=O)c1cccc(S(=O)(=O)N(C)C)c1)C1CCS(=O)(=O)C1 (stereo unspecified),1.5,11.8,-0.2,0.0,.,.
CCCS(=O)(=O)N1CCN=C1SCc1cccc([N+](=O)[O-])c1,-14.0,7.7,0.0,5.3*,-0.4,-2.1
